m-calpain inh: blocks pig calpain II enzyme activity. purified calpain II, fluorogenic peptide substrate, 30 min. inhibition, % at 16 µM. 0.37% of 220,000 active;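 active = inhibition above about 50%, limit read from the data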
S1P4 ag: human S1P4 receptor agonism; S1P4-expressing cell line, agonist reporter assay; AID 1509; 0.35% of 220,000 active; activation, % at 4.98 µM; in the data active = activation above about 11%
S1P3 antag-1: antagonists of human S1P3 receptor. Q99500. CHO S1P3 NFAT-BLA reporter, FRET fluorescence, antagonist mode. inhibition, % at 4.98 µM. 0.27% of 170,000 active. AID 485;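 active = inhibition above the plate cutoff, the mean inhibition of test wells on that plate plus 3 SD, cut at about 28% in these data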;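 note: cells challenged with S1P at its EC80 of 0.8 µM; blue over green emission ratio from cleaved BLA substrate after 4 h stimulation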
PERK inh: blocks human PERK kinase; CHO PERK-DD fusion, SEAP luminescence translation reporter; 0.17% of 220,000 active; inhibition, % at 5.6 µM; Q9NZJ5;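 active = inhibition above the mean inhibition of all tested compounds plus 3 SD, set separately per screening campaign, cut at about 2.9% in these data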;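 note: PERK kinase domain activated by AP20187 dimerizer at 100 nM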
S1P4 antagonist: antagonists of human S1P4 receptor | S1P4-expressing cells, antagonist mode, reporter read-out | inhibition, % at 4.98 µM | O95977 | 0.26% of 220,000 active | AID 1510; in the data active = inhibition above about 29%
S1P3 antag-2: human S1P3 receptor antagonism, confirmation; CHO S1P3 NFAT-BLA reporter, FRET, antagonist mode; 30% of 240 active; inhibition, % at 4.98 µM; shares compounds with S1P3 antag-1;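 active = inhibition above the hit threshold that was computed for the earlier primary screen, cut at about 30% in these data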
Each line names hits and unclear results; the compound was inactive in the other large screens (follow-up assays come after a bar, where shown). Most compounds without a hit are left out; they make up all but 1.3% or so of the library.

O=[N+]([O-])c1ccc(C2CCCC/C2=N/OCc2ccccc2F)c([N+](=O)[O-])c1 (stereo not drawn)	none (no result: S1P3 antag-1)
Cn1c(SCc2ccccc2)nnc1-c1ccc2nonc2c1	S1P3 antag-1 30 | S1P3 antag-2 inactive
Cn1nc(C(=O)Nc2ccc(S(=O)(=O)N3CCCC3)cc2)ccc1=O	none
Cc1ccc(C(=O)N2CCC3(CC2)Oc2ccc(F)cc2C(=O)C32CC(c3ccccc3)=NO2)s1 (stereo not drawn)	none (no result: S1P4 ag, S1P3 antag-1, PERK inh, S1P4 antagonist)
CC(C)c1ccc(/C=C/C(=O)NCCC2=CCCCC2)cc1	S1P3 antag-1 30 | S1P3 antag-2 inactive
O=C(O)/C=C/C(=O)NCCC(c1ccccc1)c1ccccc1	none
Cc1[nH]c2ccccc2c1C(=O)C(=O)NCC1CCCO1 (stereo not drawn)	S1P3 antag-1 53 | S1P3 antag-2 inactive
Cc1ccc(NC(=O)C(OC(=O)c2ccc(C=O)cc2)c2ccccc2)cc1Cl (stereo not drawn)	S1P3 antag-1 30 | S1P3 antag-2 inactive
Cc1ccc(S(=O)(=O)NCc2ccncc2)c(C)c1C	S1P3 antag-1 35 | S1P3 antag-2 inactive
Cc1ccc(-c2cn3nc(-c4ccccc4)c(-c4ccccc4)nc3n2)cc1	S1P3 antag-1 50 | S1P3 antag-2 inactive
Cn1c(N)c(C(=O)COC(=O)/C=C/c2ccc(S(=O)(=O)N3CCOCC3)cc2)c(=O)n(C)c1=O	none
CC(C(=O)Nc1cccc(Br)c1)c1ccc([N+](=O)[O-])cc1 (stereo not drawn)	S1P3 antag-1 30 | S1P3 antag-2 inactive
O=C(NCC1CCCO1)C(=O)c1c[nH]c2ccccc12 (stereo not drawn)	none
CC(C)c1ccc(NCCC(=O)c2cccs2)cc1	S1P3 antag-1 30 | S1P3 antag-2 inactive
CCCCSc1nnc(CSc2ncccn2)n1C	S1P3 antag-1 29 | S1P3 antag-2 inactive
Cn1c(N)c(C(=O)CSc2nc3ccccc3[nH]2)c(=O)n(C)c1=O	none
Cc1ccc(NCCC(=O)c2cccs2)cc1	none
Cn1c(CSc2ncccn2)nnc1SCC(=O)N1CCCC1	none
O=C(CCn1c(=O)c2ccccc2n(CC(=O)NC2CCCC2)c1=O)NCc1ccco1	none (no result: S1P3 antag-1)
CCCC[C@@H]1C[C@H]1[C@@H](NC(=O)c1cccs1)c1ccc(Cl)cc1	S1P3 antag-1 48 | S1P3 antag-2 69
Cc1ccc(NCc2nnc(SCC(N)=O)o2)c(C)c1	none
CCCCN1/C(=C/c2ccc3ccccc3[n+]2CC)Sc2ccccc21	S1P3 antag-1 30 | S1P3 antag-2 inactive
CC(Oc1ccccc1Cl)C(=O)N1CCOCC1 (stereo not drawn)	S1P3 antag-1 46 | S1P3 antag-2 inactive
Cc1ccc2nc(C)c3c(c2c1)COC3	S1P3 antag-1 30 | S1P3 antag-2 inactive
O=C1c2cccc3c(N4CCCCC4)ccc(c23)C(=O)N1c1ccccc1O	S1P3 antag-1 48 | S1P3 antag-2 33
Fc1ccc(Nc2nc(N/N=C/c3ccco3)nc(N3CCCCC3)n2)cc1	none
COCCCNC(=O)C1CCC(CNS(=O)(=O)c2ccc(C)cc2)CC1 (stereo not drawn)	none
COc1ccc(CN(C)c2nc(-c3cccnc3)nc3ccccc23)cc1OC	none
C=CCNc1nc(-c2ccc([N+](=O)[O-])cc2)cs1	S1P3 antag-1 29 | S1P3 antag-2 inactive
O=C(COC(=O)CCCOc1ccc(Cl)cc1Cl)Nc1cccc(Cl)c1	S1P3 antag-1 43 | S1P3 antag-2 inactive
CC1CCCCC1NC(=O)CCCn1c(=S)[nH]c2ccccc2c1=O (stereo not drawn)	none
COc1ccccc1NC(=O)c1ccc(NC(=O)COC(=O)C2CCCO2)cc1 (stereo not drawn)	S1P3 antag-1 30 | S1P3 antag-2 inactive
CN(CC(=O)Nc1cc(S(=O)(=O)N2CCOCC2)ccc1Cl)C1CCS(=O)(=O)C1 (stereo not drawn)	none
CC(Oc1ccccc1)C(=O)N1CCN=C1SCc1ccccc1 (stereo not drawn)	none
CC1=C(C(=O)OCC2CCCO2)C(c2ccc(Cl)cc2)NC(=O)N1 (stereo not drawn)	none
CCOc1ccccc1CNCc1ccc(F)cc1	none
CCN1/C(=C/c2ccc3cc(C)ccc3[n+]2CC)Sc2cc(C)ccc21	S1P3 antag-1 39 | S1P3 antag-2 inactive
O=C(c1cc(C(=O)N2CCOCC2)c2nc3ccccc3n2c1)c1cc(Cl)cc(Cl)c1O	S1P3 antag-1 31 | S1P3 antag-2 inactive
CC(=O)Nc1cccc(OCCCNC(=O)c2cccc3ccccc23)c1	none
O=C(Oc1ccccc1OC(=O)N1CCOCC1)N1CCOCC1	none
Cc1cc(Oc2ccc(=O)[nH]n2)nc(Cl)n1	none
CCOc1ccc(C(C(=O)NC2CCCC2)N(CCCO)C(=O)c2ccc(-c3ccccc3)[nH]2)cc1 (stereo not drawn)	none
COc1ccc2[nH]c3c(N4CCc5ccccc5C4)ncnc3c2c1	S1P3 antag-1 31 | S1P3 antag-2 inactive
COc1ccc(-c2[nH]ncc2N=Nc2cc(C)cc(C)c2)cc1	S1P3 antag-1 38 | S1P3 antag-2 inactive
O=C(CN1C(=O)CS/C1=C\c1nc(-c2ccc(Cl)cc2)cs1)Nc1cccnc1Cl	none
Nc1nc(-c2ccccc2)nc2sc3c(c12)CCCC3	none
CCN(CC)C(=O)C(=O)Nc1ccc(OC)c(Cl)c1	none
COC(=O)[C@H](C)NC(=O)Nc1cccc(Br)c1	none
COC(=O)c1ccccc1NC(=O)Cn1ccnc1	none
COc1cc(O)c(C(CCN2CCOCC2)c2cc(OC)c(OC)c(OC)c2)c(OC)c1 (stereo not drawn)	none (no result: S1P4 ag, S1P3 antag-1, PERK inh, S1P4 antagonist)
COc1ccc(-n2c(C)cc(/C=N/Nc3nnc(C)n3N)c2C)cc1	S1P3 antag-1 31 | S1P3 antag-2 inactive
O=NN(CCc1ccncc1)c1ccc(OCc2ccccc2)cc1	S1P3 antag-1 33 | S1P3 antag-2 inactive
O=C(COC(=O)c1cnc(Cl)c(Cl)c1)NCCC1=CCCCC1	S1P3 antag-1 33 | S1P3 antag-2 inactive
COc1ccc(CN(CC2CCC(C(=O)O)CC2)C(=S)Nc2cc(C)ccc2C)cc1 (stereo not drawn)	S1P3 antag-1 33 | S1P3 antag-2 inactive
Fc1ccc(CNC(=S)Nc2cccc(Cl)c2)cc1	S1P3 antag-1 28 | S1P3 antag-2 inactive
Cc1nn(-c2ccccc2)c(Cl)c1/C=N/NC(=O)c1ccc(CNc2ccccc2)o1	S1P3 antag-1 28 | S1P3 antag-2 inactive
CCN(CC)S(=O)(=O)c1cccc(C(=O)NC(C)C(c2cccs2)N2CCCC2)c1 (stereo not drawn)	S1P3 antag-1 29 | S1P3 antag-2 inactive
COc1cc(CNc2ncnc3c2[nH]c2ccc(C)cc23)cc(OC)c1	none
Cc1[nH]c2ccccc2c1/C=N/Nc1ccc([N+](=O)[O-])cc1	S1P3 antag-1 40 | S1P3 antag-2 inactive
COc1cccc(OC)c1C(=O)Nc1nc2cc3c(cc2s1)OCO3	S1P3 antag-1 33 | S1P3 antag-2 inactive
Nc1nc(=S)c2ncn(C3OC(CO)C(O)C3O)c2[nH]1 (stereo not drawn)	none
O=C(CC1C(=O)NCCN1Cc1c(F)cccc1Cl)NCCCn1cccn1 (stereo not drawn)	none
Cc1sc(NC(=O)C2C3CCC(O3)C2C(=O)O)nc1-c1ccc(CC(C)C)cc1 (stereo not drawn)	S1P3 antag-1 106 | S1P3 antag-2 inactive
CCOc1ccc(NC(=O)CN2C(=O)CSC(C)C2=O)cc1 (stereo not drawn)	none

Screening data (PubChem BioAssay)
